# Laboratory results reported in the supplement of paper PMC10338343.
# ± gives the standard deviation.
# Tested on: MILI (PIWIL2) piRISC loaded with L1MC piRNA (26 nt)
# Test: pre-steady-state target cleavage rate (min^-1); guide: L1MC piRNA 5'p-UAACUAAAUACUAUGCAAGCUGUAGG; MIWI and MILI are mouse PIWI proteins and EfPiwi is from a freshwater sponge; tags in brackets are library labels; higher = faster piRNA-guided slicing of the target
# Conditions: auxiliary factor: 500 nM mouse GTSF1
# In short: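 Three pooled Cleave-'n-Seq trials supplied the data, with k3 capped at 0.0001 min^-1. In each, […] transcribed, DNA-blocked target RNA library and 1 nM active affinity-purified piRISC with one synthetic guide reacted in HEPES–potassium acetate buffer at 33 °C for 0–8 or 0–960 min, with or without 500 nM GTSF1 partner protein. Uncleaved targets were sequenced and normalised to depth and to weakly complementary targets. A burst-and-steady-state fit provided the pre-steady-state cleavage rate.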
# 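Note: 1 nM active piRISC with 0.1 nM target library at 33 °C single turnover.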
row,Sequence,pre-steady-state target cleavage rate
1,UCCUGGAUCAGCUUGCAUAGAUAUUAGUUA,0.00566 ± 0.0036
2,UCCUGGAUGUGCUUGGAUUGUAUUUAGUUA,0.00469 ± 0.0044
3,UCCUGGAUGACCUUGCAUAGUAAUUAGUUA,0.131 ± 0.027
4,UCCUGGAUCAGCUUGCAUAGUAAAAAGUAA,0.108 ± 0.021
5,UCCUGGAUGAGCUUGCAUAGUUUUUACUUA,0.00548 ± 0.0051
6,UCCUGGAUGUGCUUGCAUUGUAUUUACUUA,0.0239 ± 0.0082
7,UCCUGGUACAGCUUGCAUAGUAAAAAGUAA,0.031 ± 0.013
8,UCCUGGAACAGCUUGCUUAGAAUUUAGUUA,0.0285 ± 0.0057
9,UCCUGGAUGUCGUUGACAUAGUAUUUAGUUA,0.0142 ± 0.0054
10,UCCUGGAUCUCCUUGCAUAGUAUUUUCAAA,0.0367 ± 0.0088
11,UCCUGGUACAGCUUGCAUUCUAUUUAGUUA,0.0335 ± 0.018
12,UCCUCCUACAGCUUGGUAAGUAUUUAGAAA,0.0543 ± 0.013
13,UCCUGCUACAGCUUGCAGUAGUAUUUAGUUA,0.00973 ± 0.0053
14,UCCUGGAACAGCAAGCAUAGUAUUUACAAA,0.148 ± 0.034
15,UCCUGGAACAGCUUGCAUUGUAUUUACUUA,0.163 ± 0.028
16,UCCUGGUACAGCUUGCAUAGUUUUUUGUUA,0.0564 ± 0.015
17,UCCUGGAUGUGCAACCAUAGUAUUUAGUUA,0.0128 ± 0.0042

row,Sequence,pre-steady-state target cleavage rate
1,UCCUGGUACAGCUUGCAUAGUUUAUAGUUA,0.0525 ± 0.018
2,UCCUGGAUGUCCUAGCAUAGUAUUUAGAUA,0.0302 ± 0.007
3,UCCUGGAACAGCUUGCUUAGUAUUUAGAAA,0.142 ± 0.029
4,UCCUGGAUGUCGAUGCAGAGUAUUUAGUUA,0.00473 ± 0.0028
5,UCCUGGUAGAGCUUGCAUACUAUUUAGUUA,0.0467 ± 0.011
6,UCCUGGAUGUGCUUCGUUAGUAUUUAGAAA,< 0.0001
7,UCCUGGAUGAGCUUGCAUAGUAUUUUGAUA,0.0343 ± 0.014
8,UCCUGGAUGUGCUUGCAUAGAAUAUAGUUA,0.00814 ± 0.0043
9,UCCUGGAUGUCGUAGCAUAGUUUUUAGUUA,0.00685 ± 0.0041
10,UCCUGGAUGUCGUUGCAUAGUAUGUAGUUA,0.015 ± 0.0074
11,UCCUGGAACAGCUUGCAAUGUAUUUAGAAA,0.0719 ± 0.018
12,UCCUGCUACAGCUUGCUAUGUAUUUAGAAA,0.0133 ± 0.0063
13,UCCUGGAUCAGCUUGCAUGUAUUUAGUUA,0.041 ± 0.0073
14,UCCUGGAUGUCGAAGCAUAGUAUUUAGUAA,0.0199 ± 0.0047
15,UCCUGGAUCAGCUUGCAUAGUAAAUACAAA,0.0497 ± 0.016
16,UCCUGGAUGUGCUUGCAUAGAAUUAAGUUA,0.00431 ± 0.003
17,UCCUGCUACAGCUAGCAUAGUAUUUACAAA,0.0708 ± 0.018

# Same assay, conditions: auxiliary factor: none (no GTSF1)
row,Sequence,pre-steady-state target cleavage rate
1,UCCUGGAUGUCGAACCAUUGUAAUUAGUUA,< 0.0001
2,UCCUGGAUGUCGUUGCAUACAAUUUAGUUA,0.00319 ± 0.0024
3,UCCUGGAUGUCCUUGCAUACAUAAAUCAAA [g12:g19:cont:t1A],< 0.0001
4,UCCUGGAUGUCGAACGAUAGUAUAUUAGUUA,< 0.0001
5,UCCUGGAUGUCGAACGUUAGUAUUAACUUA,< 0.0001
6,UCCUGGAUGUCGAACGUUACUUUUUAGUUA,< 0.0001
